Tau fibril ThT: tau fibrillization inhibition (ThT binding). Potency, µM (top dose mostly 57.4 µM), inactives show top-dose activity, negative = inhibition, hits mostly inhibitors. recombinant tau K18 P301L, heparin-induced fibrillization, ThT fluorescence. 2.1% of 270,000 active. P10636; also: potency is read from the fitted curve at half-maximal effect; nearly all actives have a fitted effect of over 55% in size
Target sequence (P10636 561-689 P618L limits assumed): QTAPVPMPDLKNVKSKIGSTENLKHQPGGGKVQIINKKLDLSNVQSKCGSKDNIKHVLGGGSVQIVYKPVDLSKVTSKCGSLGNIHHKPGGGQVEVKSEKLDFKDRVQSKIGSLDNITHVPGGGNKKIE
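In this qHTS, human K18 P301L tau is incubated with compound and heparin for 6 hr at 37 C, and Thioflavin T fluorescence then reports fibril load.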
Tau fibril FP: blocks human tau fibril formation measured by polarization | P10636 | K18 P301L tau heparin fibrillization, Alexa594 FP, 6 h | Potency, µM (titrated, usually from 57.7 µM), without a hit: at the highest dose activity, negative = inhibition, most hits filed as inhibitors | 0.39% of 280,000 active; also: potency is read from the fitted curve at half-maximal effect; nearly all actives have a fitted effect of over 55% in size
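Recombinant K18 P301L […], labeled with Alexa 594 at 0.24 uM over 15 uM unlabeled; heparin inducer 20 uM final; 37 C, 6 hr; FP endpoint.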
PNC assembly inh: perinucleolar compartment assembly inhibition; PC3M PTB-GFP, PNC prevalence imaging, 16 h; active compounds read low; 3.1% of 140,000 active; activity change (PNC), negative = inhibition, % at 10 µM;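 active = readout at or below -70, meaning at least 70% loss of cells showing the perinucleolar compartment, a nuclear body marking cancer cells; inconclusive = readout between -30 and a set limit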;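 also: plate controls were DMSO wells for no effect and camptothecin positive control wells for full effect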
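Read-out is percentage of cells bearing a perinucleolar compartment, from automated 20x imaging of fixed, Hoechst-stained PC3M PTB-GFP cells. Cells were seeded 4 h, then exposed 16 h to compound (23 nl of library stock) in duplicate plates.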
Tau fluor counter: counter-screen for tau fibril formation inhibitors; 0.93% of 280,000 active; tau K18 P301L Alexa594 fluorescence, heparin fibrillization; Potency, µM (highest dose often 57.7 µM), for the others: top-dose activity change, negative = decrease; AID 1463; also: potency is read from the fitted curve at half-maximal effect; nearly all actives have a fitted effect of over 55% in size
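Human tau K18 P301L (15 uM unlabeled, 0.24 uM Alexa 594-labeled) in 100 mM sodium acetate pH 7 with 20 uM heparin, 6 hr at 37 C. ThT 30 uM added, 1 hr ambient; Alexa 594 FP and total fluorescence read at 555/632 nm.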
NPSR antagonist: blocks cAMP signaling of the human neuropeptide S receptor | Q6W5P4 | CHO-NPSR cells, cAMP TR-FRET, antagonist mode | Potency, µM (doses to about 38.3 µM), for inactives: top-dose activity change, negative = inhibition, actives largely listed as inhibitors | 1% of 220,000 active | AID 1461; also: potency is read from the fitted curve at half-maximal effect; nearly all actives have a fitted effect of over 50% in size
JMJD2E inh: blocks human JMJD2E demethylase activity; B2RXH2; JMJD2E catalytic domain, FDH-coupled NADH fluorescence (FDH is formaldehyde dehydrogenase); Potency, µM (doses to about 57.1 µM), without a hit: at the highest dose activity change, negative = inhibition, usual class: inhibitors; 1.6% of 230,000 active; active = well fitted inhibition curve with a large enough effect, not every such curve was filed as active; inconclusive = small, poorly fitted or top-dose-only effect, or another doubt; inactive = no such curve, though single readings can be large or run the other way;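 also: potency is read from the fitted curve at half-maximal effect; 0% = wells with enzyme and -100% = buffer wells without enzyme; nearly all actives have a fitted effect of over 50% in size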
Target sequence (B2RXH2 1-337 limits assumed): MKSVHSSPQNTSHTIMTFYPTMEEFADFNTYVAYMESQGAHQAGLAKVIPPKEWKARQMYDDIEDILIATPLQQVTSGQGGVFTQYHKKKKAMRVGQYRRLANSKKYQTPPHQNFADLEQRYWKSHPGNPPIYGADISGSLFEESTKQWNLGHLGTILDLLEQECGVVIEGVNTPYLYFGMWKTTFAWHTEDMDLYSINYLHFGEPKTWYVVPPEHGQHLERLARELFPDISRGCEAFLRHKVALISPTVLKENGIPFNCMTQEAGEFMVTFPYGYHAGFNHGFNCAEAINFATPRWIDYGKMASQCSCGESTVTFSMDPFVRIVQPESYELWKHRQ
An asterisk follows results filed as active; u = inconclusive; x = not tested or not shown; [ ] = dose if it differs, or a comment. Shown are actives, neighbours in structure and some others; about 5.1% of the full set was active somewhere. Unless noted, calls follow the shape of the dose curve; as a rule, active = well fitted curve in the direction sought with a large enough effect; inconclusive = small, poorly fitted or top-dose-only effect, or another doubt; inactive = no such curve, though single readings can be large; an effect the other way counts as inactive or inconclusive. Unless noted, % is scaled to controls: 0 for no effect and ±100 for the full control effect.

SMILES	Tau fibril ThT	Tau fibril FP	PNC assembly inh	Tau fluor counter	NPSR antagonist	JMJD2E inh
C/C(=C\C=C(C#N)C#N)c1cc(C#N)c(N)o1	13µM*	-10%	x	-15%	-24%	u
CCN(CC)c1ccc(NC2CC(=O)N(CCc3ccc(OC)cc3)C2=O)cc1 (stereo not given)	11µM*	u	x	u	-12%	13µM*
COc1ccc(C2N(c3cc(Cl)ccc3OC)C(=O)C3CCCN32)c(OC)c1 (stereo not given)	-8%	13%	3	-5%	-19%[46.1 µM]	-1%
N#CC1=C(N)Oc2cc(O)ccc2C1c1cccs1 (stereo not given)	-12%	-4%	-106*	-14%	1%[46.1 µM]	2%
COc1ccc2c(c1)CC(C(=O)NCCN1CCN(c3cccc(C)c3C)CC1)CO2 (stereo not given)	u	2%	x	-20%	x	x
CCNc1ccc(Br)cc(C(=O)/C=C/c2c(Cl)cccc2Cl)c1=O	13µM*	u	80	u	u	u
COC(=O)[C@H](COC(C)(C)C)NC(=O)O[C@@H]1C(=O)c2ccc(OC)cc2O[C@H]1c1cccc(C(F)(F)F)c1	-5%	5%	x	-13%	x	-9%
O=C(COc1ccc(F)cc1)Nc1ccc(S(=O)(=O)N(Cc2ccccc2)c2ccccc2)cc1	8%	u	x	u	x	x
CCCC(C)C(=O)Nc1nc(C)c(-c2csc(Nc3cc(Cl)ccc3C)n2)s1 (stereo not given)	u	7%	-1	u	-4%[46.1 µM]	-8%
CCOC(=O)c1c(Nc2ccc(OCC)cc2)nnc(-c2ccccc2)c1-c1ccccc1	u	7%	x	-20%	x	x
COc1ccc(C(=O)/C(C#N)=N/Nc2ccc([N+](=O)[O-])cc2)cc1	4µM*	1%	x	u	-13%	-24%
CCCCSc1nnc2c(n1)OC(c1ccc(C)s1)Nc1ccccc1-2 (stereo not given)	-16%	2%	x	-15%	x	x
CCc1ccc(-n2nc3cc(C)c(NC(=O)c4cccc5ccccc45)cc3n2)cc1	1%	-5%	x	-6%	x	x
CCOC(=O)Cn1c(=O)oc2cc(S(=O)(=O)N3CCN(c4cc(C)ccc4C)CC3)ccc21	1%	-3%	x	-20%	x	x
O=C(Cn1c(=O)n(Cc2nc(-c3ccccc3)no2)c(=O)c2ccccc21)Nc1cccc(C(F)(F)F)c1	19%	10µM*	x	u	x	x
COc1ccc2c(c1)cc1c(=O)n(CC(=O)NCc3ccco3)nc(C)n12	3%	-3%	x	3%	x	x
Fc1ccc2[nH]c(-c3cccs3)cc2c1	u	u	x	11µM*[quencher]	x	x
COc1cc(/C=N/NC(=O)c2ccc3nc[nH]c3c2)ccc1O	x	-3%	x	-19%	-3%	-6%
Cc1ccc(S(=O)(=O)Nc2nsc(N)n2)cc1	11µM*	18µM*	14	-23%	8%[46.1 µM]	1%
COc1ccc(Br)cc1CNc1ccc(O)cc1	13µM*	25µM*	2	u	-16%[46.1 µM]	u
Cc1occc1C(=O)NC(C)c1ccc2c(c1)OCO2 (stereo not given)	-2%	1%	u	-2%	-8%[46.1 µM]	9%
O=C(O)c1ccc(CNc2ccccc2C(=O)O)cc1	-10%	2%	-131*	0%	-4%[46.1 µM]	-3%
Cc1ccc(-c2nc(N)sc2-c2ccccc2)cc1C	u	3%	-4	10µM*[quencher]	-43%	5%
Cc1ccc(OCCOCCN(C)C)c(Cl)c1	-3%	1%	-96*	1%	19%	u
Cn1cc(C(=O)NCc2ccccc2)c(=O)c2cc(S(=O)(=O)N3CCCCCC3)ccc21	4%	-2%	x	-19%	x	x
CCn1cc(/C=C/C(=O)Nc2ccc(C)cc2Br)cn1	-10%	-3%	-15	2%	6%	9%
CCN(CC)c1ccc(NS(=O)(=O)c2ccc(-c3coc(C)n3)cc2)c(C)c1	u	8%	x	u	x	x
Cc1ccccc1Nc1c(-c2ccc(O)cc2)nc2c(C)cccn12	u	8%	x	25µM*[quencher]	x	x
